# In publication PMC7862700, “An all-to-all approach to the identification of sequence-specific readers for epigenetic DNA modifications on cytosine”:
# Legend:
# Experiment in all cases: DAPPL (digital affinity profiling via proximity ligation, sequencing); 10 mM Tris-HCl pH 7.5, 50 mM NaCl, 1 mM DTT, 4% glycerol, room temperature, 30 min; GST-TFs on glutathione beads, 16-mer random dsDNA library, 0.1% formaldehyde crosslink after washing; high values mean tight binding
# HSF1 = HSF1 (Homo sapiens, UniProt Q00613 1-529); conditions: protein: recombinant; tags: N-terminal GST; chain copies: 3; dsDNA, one strand shown
# HSF1, sequence (Q00613 whole entry, the tested form may be a part): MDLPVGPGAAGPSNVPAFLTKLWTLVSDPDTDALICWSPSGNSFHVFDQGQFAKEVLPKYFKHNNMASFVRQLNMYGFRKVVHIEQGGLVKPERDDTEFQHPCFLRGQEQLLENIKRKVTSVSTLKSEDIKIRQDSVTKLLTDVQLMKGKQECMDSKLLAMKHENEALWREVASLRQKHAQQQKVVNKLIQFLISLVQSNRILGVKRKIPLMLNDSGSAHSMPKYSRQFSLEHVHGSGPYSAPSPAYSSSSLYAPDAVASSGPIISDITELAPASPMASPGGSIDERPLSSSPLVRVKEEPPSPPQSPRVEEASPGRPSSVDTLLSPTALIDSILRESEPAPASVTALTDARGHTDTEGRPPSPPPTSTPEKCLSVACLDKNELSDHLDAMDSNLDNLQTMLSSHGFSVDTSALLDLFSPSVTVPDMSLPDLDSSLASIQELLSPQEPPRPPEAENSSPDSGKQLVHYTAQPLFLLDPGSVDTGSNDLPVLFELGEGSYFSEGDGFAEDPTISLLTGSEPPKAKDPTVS
# In short: (§1)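 Sequencing on an Illumina NextSeq500 followed washing, crosslinking with 0.1% formaldehyde, proximity ligation (BsaI/T4 ligase, 1 h, 37 °C) and PCR amplification of pools that had been incubated for 30 min at room temperature with 200 nmole of a random double-stranded 16-mer DNA library in Tris/NaCl/DTT/glycerol buffer. Each pool held DNA-barcoded human transcription factors, expressed in yeast as GST fusions and captured on glutathione beads, plus a tag-only sample. Binding signal is a hexamer's read frequency for a factor divided by its frequency in the tag-only sample.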
# CRX = CRX (Homo sapiens, UniProt O43186 1-299); conditions: protein: recombinant; tags: N-terminal GST; dsDNA, one strand shown
# CRX, sequence (O43186 whole entry): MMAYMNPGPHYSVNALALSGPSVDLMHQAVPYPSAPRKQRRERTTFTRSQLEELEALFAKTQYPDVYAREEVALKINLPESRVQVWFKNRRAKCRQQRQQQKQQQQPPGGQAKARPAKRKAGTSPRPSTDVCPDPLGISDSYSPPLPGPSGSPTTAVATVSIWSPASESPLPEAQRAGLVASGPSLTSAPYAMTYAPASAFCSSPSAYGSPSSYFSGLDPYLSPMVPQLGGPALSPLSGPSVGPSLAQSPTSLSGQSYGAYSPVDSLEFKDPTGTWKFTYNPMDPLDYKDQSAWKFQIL
# In short: as §1
# SPIB = SPIB (Homo sapiens, UniProt Q01892 1-262); conditions: protein: recombinant; tags: N-terminal GST; dsDNA, one strand shown
# SPIB, sequence (Q01892 whole entry): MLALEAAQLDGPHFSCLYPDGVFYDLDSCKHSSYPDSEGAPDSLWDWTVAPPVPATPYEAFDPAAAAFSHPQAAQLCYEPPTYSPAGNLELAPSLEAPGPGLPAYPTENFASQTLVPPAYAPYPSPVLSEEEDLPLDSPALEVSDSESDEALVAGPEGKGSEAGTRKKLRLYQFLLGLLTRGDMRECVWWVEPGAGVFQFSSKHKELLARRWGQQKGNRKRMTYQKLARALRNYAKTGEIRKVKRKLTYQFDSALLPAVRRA
# In short: as §1
# SPDEF = target: T1, SPDEF (Homo sapiens, UniProt O95238 1-335); conditions: protein: recombinant; tags: N-terminal GST; dsDNA, one strand shown
# T1 sequence: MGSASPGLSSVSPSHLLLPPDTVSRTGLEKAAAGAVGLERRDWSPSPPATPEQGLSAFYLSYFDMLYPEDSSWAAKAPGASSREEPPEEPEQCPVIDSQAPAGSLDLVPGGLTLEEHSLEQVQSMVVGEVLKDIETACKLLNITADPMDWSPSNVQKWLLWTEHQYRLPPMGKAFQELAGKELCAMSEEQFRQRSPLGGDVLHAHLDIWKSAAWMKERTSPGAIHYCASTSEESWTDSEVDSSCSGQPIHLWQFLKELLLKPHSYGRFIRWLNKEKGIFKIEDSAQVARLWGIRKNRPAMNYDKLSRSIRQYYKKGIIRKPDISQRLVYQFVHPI
# In short: as §1
# ETV3L = target: T2, ETV3L (Homo sapiens, UniProt Q6ZN32 1-361); conditions: protein: recombinant; tags: N-terminal GST; dsDNA, one strand shown
# T2 sequence: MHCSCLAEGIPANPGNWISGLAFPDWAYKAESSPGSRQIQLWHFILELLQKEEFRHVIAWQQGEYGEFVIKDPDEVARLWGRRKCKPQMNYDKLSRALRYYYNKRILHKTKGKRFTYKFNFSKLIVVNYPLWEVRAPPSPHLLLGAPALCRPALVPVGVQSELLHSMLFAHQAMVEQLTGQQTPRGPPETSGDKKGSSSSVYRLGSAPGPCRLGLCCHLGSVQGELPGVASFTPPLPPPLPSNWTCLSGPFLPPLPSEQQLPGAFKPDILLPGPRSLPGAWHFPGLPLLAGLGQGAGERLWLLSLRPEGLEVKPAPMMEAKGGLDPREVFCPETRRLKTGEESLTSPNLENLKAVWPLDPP
# In short: as §1
# ETV7 = target: T3, ETV7 (Homo sapiens, UniProt Q9Y603 1-341); conditions: protein: recombinant; tags: N-terminal GST; dsDNA, one strand shown
# T3 sequence: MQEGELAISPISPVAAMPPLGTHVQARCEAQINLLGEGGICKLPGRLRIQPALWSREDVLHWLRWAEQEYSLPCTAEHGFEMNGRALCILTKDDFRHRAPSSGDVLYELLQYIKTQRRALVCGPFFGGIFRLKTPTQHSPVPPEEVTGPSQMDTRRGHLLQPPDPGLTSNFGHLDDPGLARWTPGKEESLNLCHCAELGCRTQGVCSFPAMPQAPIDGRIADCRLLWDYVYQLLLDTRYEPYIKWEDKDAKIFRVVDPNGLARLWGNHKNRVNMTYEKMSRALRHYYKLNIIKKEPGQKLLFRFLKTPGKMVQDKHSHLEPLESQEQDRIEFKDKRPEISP
# In short: as §1
# SPIC = target: T4, SPIC (Homo sapiens, UniProt Q8N5J4 1-248); conditions: protein: recombinant; tags: N-terminal GST; dsDNA, one strand shown
# T4 sequence: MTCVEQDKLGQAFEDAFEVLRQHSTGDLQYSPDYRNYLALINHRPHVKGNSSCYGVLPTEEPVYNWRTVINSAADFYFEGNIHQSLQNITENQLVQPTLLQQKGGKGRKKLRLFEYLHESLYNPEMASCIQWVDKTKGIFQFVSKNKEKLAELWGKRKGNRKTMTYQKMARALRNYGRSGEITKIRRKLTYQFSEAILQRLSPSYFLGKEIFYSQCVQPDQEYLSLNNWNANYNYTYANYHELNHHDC
# In short: as §1
# ERG = target: T5, ERG (Homo sapiens, UniProt P11308 1-479); conditions: protein: recombinant; tags: N-terminal GST; dsDNA, one strand shown
# T5 sequence: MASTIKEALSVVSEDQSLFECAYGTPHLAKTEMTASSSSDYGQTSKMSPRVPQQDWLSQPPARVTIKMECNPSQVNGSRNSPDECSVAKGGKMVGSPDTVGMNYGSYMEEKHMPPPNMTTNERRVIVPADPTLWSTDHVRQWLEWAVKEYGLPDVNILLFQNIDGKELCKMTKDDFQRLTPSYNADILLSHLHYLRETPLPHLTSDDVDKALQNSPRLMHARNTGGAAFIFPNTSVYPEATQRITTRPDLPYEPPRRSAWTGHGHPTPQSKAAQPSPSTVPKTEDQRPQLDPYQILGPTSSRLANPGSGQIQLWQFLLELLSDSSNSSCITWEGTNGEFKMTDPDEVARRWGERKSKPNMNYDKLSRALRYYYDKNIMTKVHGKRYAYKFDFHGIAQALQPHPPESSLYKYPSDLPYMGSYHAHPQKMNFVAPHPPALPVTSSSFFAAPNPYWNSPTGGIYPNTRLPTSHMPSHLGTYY
# In short: as §1
# SPI1 = SPI1 (Homo sapiens, UniProt P17947 1-270); conditions: protein: recombinant; tags: N-terminal GST; dsDNA, one strand shown
# In short: as §1
# ELK3 = target: T6, ELK3 (Homo sapiens, UniProt P41970 1-407); conditions: protein: recombinant; tags: N-terminal GST; dsDNA, one strand shown
# T6 sequence: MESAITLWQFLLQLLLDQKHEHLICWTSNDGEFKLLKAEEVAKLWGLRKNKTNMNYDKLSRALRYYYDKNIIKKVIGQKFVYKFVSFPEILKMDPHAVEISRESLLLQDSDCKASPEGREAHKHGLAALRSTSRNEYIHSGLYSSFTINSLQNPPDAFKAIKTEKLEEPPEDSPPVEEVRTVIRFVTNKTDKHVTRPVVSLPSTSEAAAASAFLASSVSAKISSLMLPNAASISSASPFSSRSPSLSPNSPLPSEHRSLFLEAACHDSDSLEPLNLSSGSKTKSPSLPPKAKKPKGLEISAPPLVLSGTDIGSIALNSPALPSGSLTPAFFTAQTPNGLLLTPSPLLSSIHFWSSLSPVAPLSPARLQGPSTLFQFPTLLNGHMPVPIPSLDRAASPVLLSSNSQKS
# In short: as §1
# GABPA = target: T7, GABPA (Homo sapiens, UniProt Q06546 1-454); conditions: protein: recombinant; tags: N-terminal GST; dsDNA, one strand shown
# T7 sequence: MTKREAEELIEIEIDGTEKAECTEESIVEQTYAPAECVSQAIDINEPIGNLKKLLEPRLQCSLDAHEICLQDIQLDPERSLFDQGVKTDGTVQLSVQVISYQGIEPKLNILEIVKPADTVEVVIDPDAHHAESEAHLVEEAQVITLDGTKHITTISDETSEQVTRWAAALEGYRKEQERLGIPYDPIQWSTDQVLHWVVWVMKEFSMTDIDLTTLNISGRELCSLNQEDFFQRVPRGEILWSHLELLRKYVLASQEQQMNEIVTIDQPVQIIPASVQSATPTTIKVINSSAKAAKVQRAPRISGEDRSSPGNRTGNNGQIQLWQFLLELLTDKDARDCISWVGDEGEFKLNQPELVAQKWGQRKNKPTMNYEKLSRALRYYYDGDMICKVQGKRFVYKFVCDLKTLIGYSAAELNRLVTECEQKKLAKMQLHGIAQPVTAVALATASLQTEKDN
# In short: as §1
# ELF1 = ELF1 (Homo sapiens, UniProt P32519 1-619); conditions: protein: recombinant; tags: N-terminal GST; dsDNA, one strand shown
# ELF1, sequence (P32519 whole entry): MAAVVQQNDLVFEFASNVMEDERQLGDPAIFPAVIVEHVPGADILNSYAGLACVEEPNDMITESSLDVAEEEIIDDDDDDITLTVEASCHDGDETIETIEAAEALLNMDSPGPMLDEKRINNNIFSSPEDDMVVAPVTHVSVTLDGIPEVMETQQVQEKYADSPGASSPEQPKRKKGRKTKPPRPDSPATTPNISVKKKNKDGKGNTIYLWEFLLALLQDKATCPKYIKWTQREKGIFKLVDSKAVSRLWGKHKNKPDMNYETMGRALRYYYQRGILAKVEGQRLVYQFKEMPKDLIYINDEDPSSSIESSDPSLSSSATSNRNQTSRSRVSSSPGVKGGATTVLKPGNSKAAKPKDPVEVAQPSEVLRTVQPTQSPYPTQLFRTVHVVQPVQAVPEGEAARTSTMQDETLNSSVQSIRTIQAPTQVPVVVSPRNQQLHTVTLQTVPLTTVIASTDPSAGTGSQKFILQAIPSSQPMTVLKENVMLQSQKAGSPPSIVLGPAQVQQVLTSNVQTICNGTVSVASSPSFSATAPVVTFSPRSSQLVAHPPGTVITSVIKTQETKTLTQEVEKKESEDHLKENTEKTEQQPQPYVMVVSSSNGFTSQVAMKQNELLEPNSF
# In short: as §1
# EHF = target: T8, EHF (Homo sapiens, UniProt Q9NZC4 1-300); conditions: protein: recombinant; tags: N-terminal GST; dsDNA, one strand shown
# T8 sequence: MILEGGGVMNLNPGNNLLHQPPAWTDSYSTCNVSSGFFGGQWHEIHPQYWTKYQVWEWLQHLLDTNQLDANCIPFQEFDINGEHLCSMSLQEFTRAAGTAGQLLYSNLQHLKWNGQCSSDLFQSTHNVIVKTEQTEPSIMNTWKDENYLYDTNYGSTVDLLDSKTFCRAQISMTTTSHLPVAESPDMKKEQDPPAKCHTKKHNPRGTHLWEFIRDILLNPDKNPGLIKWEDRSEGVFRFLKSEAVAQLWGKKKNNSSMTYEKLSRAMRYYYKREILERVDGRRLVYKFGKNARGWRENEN
# In short: as §1
sequence,measurement,setting,value
GATTAG,binding signal,HSF1,"2.22 fold enrichment (6-mer frequency, TF over GST control)"
same,binding signal,CRX,"3.62 fold enrichment (6-mer frequency, TF over GST control)"
TTCGTG,binding signal,SPIB,"1.04 fold enrichment (6-mer frequency, TF over GST control)"
same,binding signal,HSF1,"1.1 fold enrichment (6-mer frequency, TF over GST control)"
GGATTA,binding signal,HSF1,"3.05 fold enrichment (6-mer frequency, TF over GST control)"
same,binding signal,CRX,"5.42 fold enrichment (6-mer frequency, TF over GST control)"
same,binding signal,SPDEF,"1.02 fold enrichment (6-mer frequency, TF over GST control)"
GGATTC,binding signal,HSF1,"1.13 fold enrichment (6-mer frequency, TF over GST control)"
same,binding signal,CRX,"1.15 fold enrichment (6-mer frequency, TF over GST control)"
same,binding signal,ETV3L,"1.02 fold enrichment (6-mer frequency, TF over GST control)"
same,binding signal,SPDEF,"1.07 fold enrichment (6-mer frequency, TF over GST control)"
CAGAAA,binding signal,HSF1,"1.99 fold enrichment (6-mer frequency, TF over GST control)"
same,binding signal,CRX,"1.07 fold enrichment (6-mer frequency, TF over GST control)"
same,binding signal,ETV7,"1.02 fold enrichment (6-mer frequency, TF over GST control)"
CCAGAT,binding signal,HSF1,"1.61 fold enrichment (6-mer frequency, TF over GST control)"
same,binding signal,CRX,"1.34 fold enrichment (6-mer frequency, TF over GST control)"
TAGAGA,binding signal,HSF1,"1.3 fold enrichment (6-mer frequency, TF over GST control)"
same,binding signal,CRX,"1.15 fold enrichment (6-mer frequency, TF over GST control)"
AGGATC,binding signal,HSF1,"1.08 fold enrichment (6-mer frequency, TF over GST control)"
same,binding signal,CRX,"1.2 fold enrichment (6-mer frequency, TF over GST control)"
same,binding signal,SPDEF,"1.2 fold enrichment (6-mer frequency, TF over GST control)"
AGACTA,binding signal,HSF1,"1.06 fold enrichment (6-mer frequency, TF over GST control)"
same,binding signal,CRX,"1.02 fold enrichment (6-mer frequency, TF over GST control)"
CTGTGG,binding signal,SPIC,"1.1 fold enrichment (6-mer frequency, TF over GST control)"
GTGGAT,binding signal,ERG,"1 fold enrichment (6-mer frequency, TF over GST control)"
same,binding signal,SPI1,"1.06 fold enrichment (6-mer frequency, TF over GST control)"
same,binding signal,ELK3,"1.04 fold enrichment (6-mer frequency, TF over GST control)"
same,binding signal,HSF1,"1.01 fold enrichment (6-mer frequency, TF over GST control)"
same,binding signal,CRX,"1.25 fold enrichment (6-mer frequency, TF over GST control)"
CTAGAC,binding signal,GABPA,"1.01 fold enrichment (6-mer frequency, TF over GST control)"
same,binding signal,ELF1,"1.09 fold enrichment (6-mer frequency, TF over GST control)"
same,binding signal,EHF,"1.01 fold enrichment (6-mer frequency, TF over GST control)"
same,binding signal,HSF1,"1.59 fold enrichment (6-mer frequency, TF over GST control)"
same,binding signal,CRX,"1 fold enrichment (6-mer frequency, TF over GST control)"
